Measurements from PubChem BioAssay (NCI).
About 79,000 compounds went through this panel and 15% of them were active in at least one assay; those are over-represented in the sample as a whole. Values without a mark were called inactive. Calls of active or inactive are those of the source. No stated cut-off is given here; in the data, active means growth inhibition above about 70%; inactive means the rest.

Assays:
[1] = NCI Yeast Anticancer Drug Screen. Data for the rad50 strain (AID 155);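 further: 0% = growth of vehicle-only cultures of the same strain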; settings: S. cerevisiae rad50 strain growth inhibition; at 50.0 µM; active compounds read high
Procedure, shortened: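 DNA repair mutant yeast, compound exposure, growth read-out; inhibition is taken relative to vehicle.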

[2] = NCI Yeast Anticancer Drug Screen. Data for the mec2-1 strain (AID 157); settings: S. cerevisiae mec2-1 strain, at 50.0 µM, active compounds read high
Procedure, shortened: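 Strain: mec2-1 (DNA repair/cell cycle alteration). Compound exposure, then growth measured; inhibition expressed relative to vehicle.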

[3] = NCI Yeast Anticancer Drug Screen. Data for the sgs1 mgt1 strain (AID 161);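 further: 0% = growth of cultures given vehicle only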; settings: S. cerevisiae sgs1 mgt1 strain, at 50.0 µM, active compounds read high
Procedure, shortened: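 Test agents were incubated with a DNA-repair-mutant yeast strain. Growth was then read and compared against vehicle-treated controls.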

[4] = NCI Yeast Anticancer Drug Screen. Data for the cln2 rad14 strain (AID 165);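 further: 0% = growth equal to vehicle treated cultures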; settings: S. cerevisiae cln2 rad14 strain, at 50.0 µM, active compounds read high
Procedure, shortened: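 Compounds are applied to the cln2 rad14 yeast strain, and growth is then compared with that of vehicle-treated cultures to give inhibition.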

[5] = NCI Yeast Anticancer Drug Screen. Data for the bub3 strain (AID 167); settings: S. cerevisiae bub3 mutant strain, at 50.0 µM, active compounds read high
Procedure, shortened: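 In this screen, a yeast mutant lacking normal mitotic checkpoint function is challenged with compound. Relative growth versus vehicle gives the inhibition value.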

[6] = NCI Yeast Anticancer Drug Screen. Data for the mlh1 rad18 strain (AID 175); settings: S. cerevisiae mlh1 rad18 strain growth inhibition; at 50.0 µM; active compounds read high
Procedure, shortened: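 Read-out is yeast growth inhibition, calculated against vehicle-only controls. The compound was applied to a strain engineered with DNA damage repair alterations.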

Row | Compound | growth inhibition [1] | growth inhibition [2] [%] | growth inhibition [3] [%] | growth inhibition [4] [%] | growth inhibition [5] [%] | growth inhibition [6] [%]
1 | CCOC(=O)C1(Br)C(c2ccccc2)NC(=O)NC1(C)Br (stereo not drawn) | 9.15% | -12.2 | 0.6 | 12.8 | -1.75 | -14.6
2 | CC(=S)NC(O)C(=O)c1ccccc1 (stereo not drawn) | 9.85% | 12.8 | 45 | 8.6 | 45.2 | 6.45
3 | CC(=O)N(C(C)=O)n1c(Cc2ccc(C)cc2)nn(C(C)=O)c1=O | -26.9% | 15.2 | -16.9 | 13.3 | -1.75 | -27.9
4 | COc1ccc(-c2c(C#N)c(O)n(NS(=O)(=O)c3ccc(C)cc3)c(=O)c2C#N)cc1 | 12.1% | 37 | 33 | 20.8 | 28.5 | 37.5
5 | O=C1c2cccc(O)c2C(=O)c2c(OC3OC(CO)C(OC4OC(CO)C(O)C(O)C4O)C(O)C3O)cccc21 (stereo not drawn) | 94.2% (active) | 36.2 | 32.5 | -5.55 | 4.15 | 31.4
6 | COc1ccc(CCn2cnc3ccccc32)cc1 | -44.1% | -34.6 | -34.5 | -4.05 | -11.4 | -18.9
7 | CCCC(=O)c1c(NOC2OCC(OC(C)=O)C(OC(C)=O)C2OC(C)=O)nc(OC)n(C)c1=O (stereo not drawn) | -24.7% | 3.1 | -40.1 | 6.8 | -15.9 | -16.6
8 | CC(C)C(C)(O)C#CC(C)(O)C(C)C (stereo not drawn) | 1.4% | 8.85 | 3.25 | -15.5 | 23.9 | 12.1
9 | COc1ccc2nc(NC(=O)C(=O)C(C)C(=O)c3ccc(Cl)cc3)sc2c1 (stereo not drawn) | -10.1% | 4.85 | -8.65 | -5.9 | -2.55 | -0.25
10 | COc1cc2c3cc1Oc1c(OC)c(OC)cc4c1C(Cc1ccc(O)c(c1)Oc1ccc(cc1)CC3N(C)CC2)CN(C)C4 (stereo not drawn) | -17.6% | -37.9 | -3.6 | -17.4 | 3.35 | 25.1
11 | CCc1c(C)c2cc(N)ccc2[nH]c1=O | -8.05% | 24.1 | -3.7 | -23.7 | -9.9 | 6.45
12 | O=C(O)CNC(=O)C(Cc1ccccc1)NC(=O)CNC(=O)C(CSC(c1ccccc1)c1ccccc1)NC(=O)C(CSC(c1ccccc1)(c1ccccc1)c1ccccc1)N1C(=O)c2ccccc2C1=O (stereo not drawn) | 1.5% | 14.1 | -3.7 | -17.9 | -7.05 | 11
13 | CCN(CC)C(=O)c1cc([N+](=O)[O-])c(=O)n2c1[nH]c1ccccc12 | -17.9% | 6.8 | -59.6 | 23.1 | -18.5 | -5.85
14 | CC(C)(C)c1[nH]ncc1CCC(=O)Nc1ccc(Cl)cc1Cl | -0.6% | -1.95 | -5.85 | 1.1 | -16.1 | 4.05
15 | C/C(CC(=O)Nc1cccc([N+](=O)[O-])c1)=N\NC(=O)CC#N | -3.45% | -13.3 | 0.55 | 12.1 | -8.45 | 2.35
16 | COc1ccc(C(=O)c2cc(OC)c(OC)c(OC)c2)cc1OC | -21.9% | -27.2 | -13.8 | 0.3 | 7.45 | -10.4
17 | CNC(=O)OCc1c(COC(=O)NC)c2n(c1C)CSC2 | 4.95% | -14.4 | -11.3 | -7.9 | -5.45 | 2
18 | O=C1C(c2ccccc2)=C(c2ccccc2)C(c2ccc(Sc3ccc(C4=C(c5ccccc5)C(=O)C(c5ccccc5)=C4c4ccccc4)cc3)cc2)=C1c1ccccc1 | 12.9% | 22.6 | 30.6 | 15.7 | -1.2 | 24.2
